Measurements: ChEMBL document CHEMBL1961873, “Compounds: GSK PKIS; Assays: Nanosyn kinase panel” (2012)

Key:
[1] = target: T1, Ephrin type-B receptor 2 (Homo sapiens) (UniProt P29323); conditions: at 1 µM
T1 sequence (whole entry): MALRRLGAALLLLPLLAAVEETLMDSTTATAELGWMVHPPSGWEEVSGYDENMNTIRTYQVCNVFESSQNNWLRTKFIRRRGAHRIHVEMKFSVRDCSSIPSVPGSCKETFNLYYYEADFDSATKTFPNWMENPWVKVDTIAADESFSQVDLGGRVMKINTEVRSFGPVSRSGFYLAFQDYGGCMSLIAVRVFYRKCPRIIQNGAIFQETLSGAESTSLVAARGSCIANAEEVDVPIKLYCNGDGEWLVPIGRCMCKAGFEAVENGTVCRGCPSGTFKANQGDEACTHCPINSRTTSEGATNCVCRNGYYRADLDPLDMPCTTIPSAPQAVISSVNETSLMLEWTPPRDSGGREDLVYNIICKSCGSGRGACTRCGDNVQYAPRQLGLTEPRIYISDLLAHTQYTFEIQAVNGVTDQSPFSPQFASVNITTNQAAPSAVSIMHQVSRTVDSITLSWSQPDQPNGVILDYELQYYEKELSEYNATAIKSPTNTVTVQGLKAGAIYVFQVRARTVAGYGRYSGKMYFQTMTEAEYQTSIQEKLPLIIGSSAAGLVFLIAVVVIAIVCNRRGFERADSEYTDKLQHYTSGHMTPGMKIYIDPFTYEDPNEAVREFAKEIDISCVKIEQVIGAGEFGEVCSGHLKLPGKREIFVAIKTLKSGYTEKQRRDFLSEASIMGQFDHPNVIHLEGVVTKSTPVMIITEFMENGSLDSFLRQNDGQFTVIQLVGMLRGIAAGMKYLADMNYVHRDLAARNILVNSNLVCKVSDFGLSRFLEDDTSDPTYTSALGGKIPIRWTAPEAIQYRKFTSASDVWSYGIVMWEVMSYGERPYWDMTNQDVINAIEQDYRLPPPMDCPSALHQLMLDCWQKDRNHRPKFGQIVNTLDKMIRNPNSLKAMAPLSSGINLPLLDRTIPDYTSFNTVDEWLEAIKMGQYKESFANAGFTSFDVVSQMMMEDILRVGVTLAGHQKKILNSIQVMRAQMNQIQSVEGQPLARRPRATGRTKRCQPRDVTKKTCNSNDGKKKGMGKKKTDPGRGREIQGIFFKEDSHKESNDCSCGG

[2] = target: T2, Ephrin type-B receptor 3 (Homo sapiens) (UniProt P54753); conditions: at 0.1 µM
T2 sequence (whole entry): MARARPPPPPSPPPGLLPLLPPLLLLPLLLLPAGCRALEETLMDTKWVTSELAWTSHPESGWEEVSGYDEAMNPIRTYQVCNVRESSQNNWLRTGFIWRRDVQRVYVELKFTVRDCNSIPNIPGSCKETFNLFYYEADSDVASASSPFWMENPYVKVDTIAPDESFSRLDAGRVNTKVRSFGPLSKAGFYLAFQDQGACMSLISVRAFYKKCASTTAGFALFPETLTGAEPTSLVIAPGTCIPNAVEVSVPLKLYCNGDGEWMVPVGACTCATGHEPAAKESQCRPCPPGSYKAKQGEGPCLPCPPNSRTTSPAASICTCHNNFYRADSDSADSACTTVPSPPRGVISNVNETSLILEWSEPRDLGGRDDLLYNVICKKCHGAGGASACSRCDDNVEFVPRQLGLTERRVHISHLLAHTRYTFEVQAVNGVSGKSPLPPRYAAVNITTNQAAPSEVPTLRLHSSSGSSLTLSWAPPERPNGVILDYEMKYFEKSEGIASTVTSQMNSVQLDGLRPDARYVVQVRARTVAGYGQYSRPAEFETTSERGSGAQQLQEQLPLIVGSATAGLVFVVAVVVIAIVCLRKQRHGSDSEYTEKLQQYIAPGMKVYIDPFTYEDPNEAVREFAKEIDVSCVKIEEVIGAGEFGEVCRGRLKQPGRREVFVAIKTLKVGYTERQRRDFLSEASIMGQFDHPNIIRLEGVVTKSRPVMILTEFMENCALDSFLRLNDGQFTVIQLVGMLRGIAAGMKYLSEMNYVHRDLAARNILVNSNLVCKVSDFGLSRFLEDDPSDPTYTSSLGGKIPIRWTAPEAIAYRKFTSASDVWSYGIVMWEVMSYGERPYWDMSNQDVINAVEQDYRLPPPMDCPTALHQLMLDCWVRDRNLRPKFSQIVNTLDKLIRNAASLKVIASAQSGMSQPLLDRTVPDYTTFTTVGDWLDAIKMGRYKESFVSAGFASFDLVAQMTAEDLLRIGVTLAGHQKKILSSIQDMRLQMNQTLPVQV

[3] = target: T2, Ephrin type-B receptor 3 (Homo sapiens); conditions: at 1 µM
[4] = target: T3, Ephrin type-B receptor 4 (Homo sapiens) (UniProt P54760); conditions: at 0.1 µM
T3 sequence (whole entry): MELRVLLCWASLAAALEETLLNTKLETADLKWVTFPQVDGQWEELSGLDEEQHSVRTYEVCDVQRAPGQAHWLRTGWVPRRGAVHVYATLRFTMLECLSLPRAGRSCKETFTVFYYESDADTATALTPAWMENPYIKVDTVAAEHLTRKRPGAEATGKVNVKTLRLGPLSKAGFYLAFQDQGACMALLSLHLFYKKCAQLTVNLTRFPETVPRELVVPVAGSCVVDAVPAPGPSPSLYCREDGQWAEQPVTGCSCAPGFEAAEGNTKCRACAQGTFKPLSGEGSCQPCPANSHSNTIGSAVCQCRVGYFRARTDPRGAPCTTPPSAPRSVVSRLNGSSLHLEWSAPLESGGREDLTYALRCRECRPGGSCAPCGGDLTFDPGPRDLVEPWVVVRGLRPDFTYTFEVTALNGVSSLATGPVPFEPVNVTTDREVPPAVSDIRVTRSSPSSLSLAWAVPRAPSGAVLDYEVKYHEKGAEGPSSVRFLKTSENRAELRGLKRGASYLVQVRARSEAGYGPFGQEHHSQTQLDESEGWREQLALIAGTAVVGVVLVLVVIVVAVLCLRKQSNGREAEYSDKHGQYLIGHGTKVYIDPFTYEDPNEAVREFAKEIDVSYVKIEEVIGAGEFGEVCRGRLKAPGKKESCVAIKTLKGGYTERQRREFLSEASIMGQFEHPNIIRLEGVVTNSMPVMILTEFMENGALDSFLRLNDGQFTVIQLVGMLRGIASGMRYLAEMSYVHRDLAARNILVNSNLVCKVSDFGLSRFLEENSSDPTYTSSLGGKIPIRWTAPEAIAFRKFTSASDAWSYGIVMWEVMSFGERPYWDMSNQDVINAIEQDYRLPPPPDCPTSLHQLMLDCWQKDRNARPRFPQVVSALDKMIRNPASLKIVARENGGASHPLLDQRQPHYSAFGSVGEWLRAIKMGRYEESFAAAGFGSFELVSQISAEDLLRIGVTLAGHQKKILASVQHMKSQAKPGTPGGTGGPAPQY

[5] = target: T3, Ephrin type-B receptor 4 (Homo sapiens); conditions: at 1 µM
[6] = target: Receptor tyrosine-protein kinase erbB-2 (Homo sapiens) (UniProt P04626); conditions: at 0.1 µM
Sequence of Receptor tyrosine-protein kinase erbB-2 (Homo sapiens) (P04626 whole entry): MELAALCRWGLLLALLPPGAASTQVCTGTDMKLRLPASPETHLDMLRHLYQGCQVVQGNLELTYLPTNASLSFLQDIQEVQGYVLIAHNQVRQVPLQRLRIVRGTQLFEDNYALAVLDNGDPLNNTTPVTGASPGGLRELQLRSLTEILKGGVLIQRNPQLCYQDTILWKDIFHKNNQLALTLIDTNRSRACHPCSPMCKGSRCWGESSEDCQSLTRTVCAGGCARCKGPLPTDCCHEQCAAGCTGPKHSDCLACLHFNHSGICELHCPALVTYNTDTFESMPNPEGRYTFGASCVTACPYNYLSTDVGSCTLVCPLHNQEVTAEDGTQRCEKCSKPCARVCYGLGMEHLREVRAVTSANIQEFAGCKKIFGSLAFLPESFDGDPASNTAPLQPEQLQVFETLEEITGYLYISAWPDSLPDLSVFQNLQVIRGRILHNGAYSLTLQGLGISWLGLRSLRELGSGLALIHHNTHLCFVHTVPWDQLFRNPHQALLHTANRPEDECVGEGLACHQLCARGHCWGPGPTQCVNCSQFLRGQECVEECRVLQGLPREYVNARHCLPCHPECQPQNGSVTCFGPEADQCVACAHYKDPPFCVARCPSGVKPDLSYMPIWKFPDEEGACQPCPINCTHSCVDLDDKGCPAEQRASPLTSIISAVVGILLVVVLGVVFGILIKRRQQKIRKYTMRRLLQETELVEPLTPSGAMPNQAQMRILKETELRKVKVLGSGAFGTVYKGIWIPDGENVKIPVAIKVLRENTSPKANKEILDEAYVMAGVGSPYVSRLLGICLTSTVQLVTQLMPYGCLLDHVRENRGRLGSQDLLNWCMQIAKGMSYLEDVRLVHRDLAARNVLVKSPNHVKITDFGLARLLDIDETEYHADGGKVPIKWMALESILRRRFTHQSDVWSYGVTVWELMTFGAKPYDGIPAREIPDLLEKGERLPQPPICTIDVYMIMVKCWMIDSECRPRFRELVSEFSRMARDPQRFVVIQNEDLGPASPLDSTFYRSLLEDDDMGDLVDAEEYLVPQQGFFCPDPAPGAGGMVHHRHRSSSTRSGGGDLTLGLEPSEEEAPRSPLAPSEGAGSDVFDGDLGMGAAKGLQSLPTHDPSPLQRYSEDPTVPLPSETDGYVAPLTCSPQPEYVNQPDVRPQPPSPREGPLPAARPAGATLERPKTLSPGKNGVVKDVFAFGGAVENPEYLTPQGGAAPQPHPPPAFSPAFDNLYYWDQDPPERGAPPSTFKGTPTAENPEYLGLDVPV

[7] = target: Receptor tyrosine-protein kinase erbB-2 (Homo sapiens) (UniProt P04626); conditions: at 1 µM
[8] = target: Receptor tyrosine-protein kinase erbB-4 (Homo sapiens) (UniProt Q15303); conditions: at 0.1 µM
[9] = target: Receptor tyrosine-protein kinase erbB-4 (Homo sapiens) (UniProt Q15303); conditions: at 1 µM
[10] = target: Tyrosine-protein kinase Fer (Homo sapiens) (UniProt P16591); conditions: at 0.1 µM
Sequence of Tyrosine-protein kinase Fer (Homo sapiens) (P16591 whole entry, looked up): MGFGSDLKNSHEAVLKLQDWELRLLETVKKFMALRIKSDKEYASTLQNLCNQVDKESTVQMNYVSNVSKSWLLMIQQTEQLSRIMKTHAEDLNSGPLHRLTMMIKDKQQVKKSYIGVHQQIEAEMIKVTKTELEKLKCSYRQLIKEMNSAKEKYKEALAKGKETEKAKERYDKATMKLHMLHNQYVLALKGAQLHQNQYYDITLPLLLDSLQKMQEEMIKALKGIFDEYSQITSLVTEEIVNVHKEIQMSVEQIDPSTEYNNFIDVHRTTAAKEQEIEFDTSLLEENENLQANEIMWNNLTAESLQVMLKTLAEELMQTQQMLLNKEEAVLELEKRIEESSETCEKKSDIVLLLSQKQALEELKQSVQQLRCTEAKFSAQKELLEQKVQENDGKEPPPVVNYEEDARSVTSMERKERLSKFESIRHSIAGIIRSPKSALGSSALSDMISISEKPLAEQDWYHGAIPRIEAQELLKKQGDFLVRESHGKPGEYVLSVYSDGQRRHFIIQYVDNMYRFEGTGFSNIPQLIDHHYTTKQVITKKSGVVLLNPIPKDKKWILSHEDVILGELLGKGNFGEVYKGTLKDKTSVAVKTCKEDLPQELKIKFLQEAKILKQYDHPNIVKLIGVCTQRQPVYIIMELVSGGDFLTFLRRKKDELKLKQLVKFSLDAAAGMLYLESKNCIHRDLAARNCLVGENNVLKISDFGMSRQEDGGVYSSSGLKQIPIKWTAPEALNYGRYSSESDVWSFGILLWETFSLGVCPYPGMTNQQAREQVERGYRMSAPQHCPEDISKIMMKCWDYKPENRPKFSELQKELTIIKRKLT

[11] = target: Tyrosine-protein kinase Fer (Homo sapiens) (UniProt P16591); conditions: at 1 µM
[12] = target: Tyrosine-protein kinase Fes/Fps (Homo sapiens) (UniProt P07332); conditions: at 0.1 µM
Sequence of Tyrosine-protein kinase Fes/Fps (Homo sapiens) (P07332 whole entry): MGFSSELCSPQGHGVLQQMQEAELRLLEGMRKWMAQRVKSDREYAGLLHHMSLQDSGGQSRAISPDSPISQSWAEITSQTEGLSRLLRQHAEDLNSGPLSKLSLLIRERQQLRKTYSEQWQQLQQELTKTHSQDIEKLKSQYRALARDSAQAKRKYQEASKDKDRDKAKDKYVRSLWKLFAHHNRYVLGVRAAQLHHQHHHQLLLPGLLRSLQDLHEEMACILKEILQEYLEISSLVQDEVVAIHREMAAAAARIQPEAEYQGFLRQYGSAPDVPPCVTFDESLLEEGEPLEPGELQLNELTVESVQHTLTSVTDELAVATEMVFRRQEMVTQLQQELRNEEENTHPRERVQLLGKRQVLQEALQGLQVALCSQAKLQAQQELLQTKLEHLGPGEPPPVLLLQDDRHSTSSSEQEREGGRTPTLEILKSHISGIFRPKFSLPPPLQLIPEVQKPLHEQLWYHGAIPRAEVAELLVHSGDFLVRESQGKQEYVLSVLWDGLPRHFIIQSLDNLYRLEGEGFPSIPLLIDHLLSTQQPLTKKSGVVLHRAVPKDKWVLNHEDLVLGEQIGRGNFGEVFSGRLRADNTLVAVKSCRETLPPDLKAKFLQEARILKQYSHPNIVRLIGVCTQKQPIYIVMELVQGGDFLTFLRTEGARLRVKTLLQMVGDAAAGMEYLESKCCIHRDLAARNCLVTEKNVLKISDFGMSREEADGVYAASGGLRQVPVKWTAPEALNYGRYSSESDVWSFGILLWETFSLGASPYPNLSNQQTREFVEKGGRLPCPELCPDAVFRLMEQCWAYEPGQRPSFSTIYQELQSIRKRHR

[13] = target: Tyrosine-protein kinase Fes/Fps (Homo sapiens) (UniProt P07332); conditions: at 1 µM
[14] = target: Fibroblast growth factor receptor 1 (Homo sapiens) (UniProt P11362); conditions: at 0.1 µM
[15] = target: Fibroblast growth factor receptor 1 (Homo sapiens) (UniProt P11362); conditions: at 1 µM
[16] = target: Fibroblast growth factor receptor 2 (Homo sapiens) (UniProt P21802); conditions: at 0.1 µM
Sequence of Fibroblast growth factor receptor 2 (Homo sapiens) (P21802 22-821 limits assumed): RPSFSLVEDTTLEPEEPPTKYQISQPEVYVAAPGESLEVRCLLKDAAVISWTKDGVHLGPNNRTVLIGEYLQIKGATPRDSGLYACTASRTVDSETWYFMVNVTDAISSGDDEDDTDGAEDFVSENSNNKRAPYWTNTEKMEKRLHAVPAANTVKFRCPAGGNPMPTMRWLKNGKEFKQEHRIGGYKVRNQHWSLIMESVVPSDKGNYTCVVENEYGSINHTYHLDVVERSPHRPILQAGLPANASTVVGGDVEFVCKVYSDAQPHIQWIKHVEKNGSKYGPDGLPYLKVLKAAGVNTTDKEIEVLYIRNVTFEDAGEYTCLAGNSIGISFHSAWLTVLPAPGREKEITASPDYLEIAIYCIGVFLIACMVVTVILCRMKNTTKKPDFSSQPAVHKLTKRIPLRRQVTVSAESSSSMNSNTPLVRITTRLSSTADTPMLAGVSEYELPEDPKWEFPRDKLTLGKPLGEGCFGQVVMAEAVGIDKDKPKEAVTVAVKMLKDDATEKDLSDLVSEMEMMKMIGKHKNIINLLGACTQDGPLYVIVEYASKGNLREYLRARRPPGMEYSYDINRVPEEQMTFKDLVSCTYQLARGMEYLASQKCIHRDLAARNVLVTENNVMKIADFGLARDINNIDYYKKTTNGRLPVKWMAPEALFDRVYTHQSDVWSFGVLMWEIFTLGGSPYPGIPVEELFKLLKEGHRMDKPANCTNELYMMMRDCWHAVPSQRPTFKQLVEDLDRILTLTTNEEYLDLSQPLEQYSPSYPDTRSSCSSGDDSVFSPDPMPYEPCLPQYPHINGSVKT

[17] = target: Fibroblast growth factor receptor 2 (Homo sapiens) (UniProt P21802); conditions: at 1 µM
[18] = target: Fibroblast growth factor receptor 3 (Homo sapiens) (UniProt P22607); conditions: at 0.1 µM
[19] = target: Fibroblast growth factor receptor 3 (Homo sapiens) (UniProt P22607); conditions: at 1 µM
[20] = target: Fibroblast growth factor receptor 4 (Homo sapiens) (UniProt P22455); conditions: at 0.1 µM;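 note: values are mean percent inhibition of FGFR4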
Sequence of Fibroblast growth factor receptor 4 (Homo sapiens) (P22455 22-802 limits assumed): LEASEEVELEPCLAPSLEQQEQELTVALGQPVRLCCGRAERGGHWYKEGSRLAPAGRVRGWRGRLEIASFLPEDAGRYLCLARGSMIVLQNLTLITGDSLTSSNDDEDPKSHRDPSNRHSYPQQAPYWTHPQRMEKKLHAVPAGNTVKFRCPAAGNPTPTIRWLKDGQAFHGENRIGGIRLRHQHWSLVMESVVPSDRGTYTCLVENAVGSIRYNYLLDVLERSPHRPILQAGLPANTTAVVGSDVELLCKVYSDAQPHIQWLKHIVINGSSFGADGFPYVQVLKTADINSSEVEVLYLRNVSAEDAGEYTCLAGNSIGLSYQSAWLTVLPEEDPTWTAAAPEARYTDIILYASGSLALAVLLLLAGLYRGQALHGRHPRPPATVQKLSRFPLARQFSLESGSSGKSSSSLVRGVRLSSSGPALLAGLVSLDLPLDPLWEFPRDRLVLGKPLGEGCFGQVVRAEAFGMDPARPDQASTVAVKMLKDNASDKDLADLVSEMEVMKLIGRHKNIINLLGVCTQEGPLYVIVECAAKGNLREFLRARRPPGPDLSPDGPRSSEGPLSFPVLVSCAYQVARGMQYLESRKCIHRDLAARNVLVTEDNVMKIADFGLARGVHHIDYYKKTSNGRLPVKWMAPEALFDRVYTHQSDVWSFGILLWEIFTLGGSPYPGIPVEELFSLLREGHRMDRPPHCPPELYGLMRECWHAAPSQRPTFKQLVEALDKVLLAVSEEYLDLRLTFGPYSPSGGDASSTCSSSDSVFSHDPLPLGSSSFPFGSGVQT

SMILES | inhibition [1] [%] | inhibition [2] [%] | inhibition [3] [%] | inhibition [4] [%] | inhibition [5] [%] | inhibition [6] [%] | inhibition [7] [%] | inhibition [8] [%] | inhibition [9] [%] | inhibition [10] [%] | inhibition [11] [%] | inhibition [12] [%] | inhibition [13] [%] | inhibition [14] [%] | inhibition [15] [%] | inhibition [16] [%] | inhibition [17] [%] | inhibition [18] [%] | inhibition [19] [%] | inhibition [20] [%]
CN1CCC(n2cnc(-c3ccc(F)cc3)c2-c2ccnc(N)n2)CC1 | 11.7 | 4.01 | 1.1 | 1.15 | 2.9 | 1.81 | 3.61 | 8.28 | 18.6 | 1.42 | 8.24 | 2.63 | 2.33 | -0.33 | -2.26 | 1.68 | 4.49 | 3.51 | 4.31 | 1.4
Nc1ncc(-c2cccc(S(N)(=O)=O)c2)c2scc(-c3ccc(F)c(Cl)c3)c12 | 88.7 | 9.18 | 22 | 49.3 | 87.1 | 4.06 | 6.32 | 13.2 | 29.6 | 5.25 | 30 | 4 | 7.1 | 2.01 | 16.1 | 8.86 | 32.8 | 6.12 | 23.3 | 2.27
NS(=O)(=O)c1ccc(Nc2ncc(-c3ccccc3)o2)cc1 | 7.75 | 4.17 | 3.33 | 2.27 | 1.72 | 2.57 | 2.77 | 8.79 | 10.5 | 2.73 | 4.95 | 2.8 | 4.88 | 6.58 | 8.69 | 7.74 | 16.1 | 7.08 | 11.2 | 2.06
COc1cccc(-c2c[nH]c3c(N/N=C/c4ccncc4)ncnc23)c1 | 25.9 | 3.32 | -5.7 | 3.21 | 13.5 | 0.26 | 2.47 | 8.94 | 21.9 | 4.27 | 8.57 | 1.82 | 2.81 | 0.74 | 6.34 | 1.79 | 9.49 | 4.63 | 8.05 | 4.93
